Data as given in PubChem BioAssay AID1159580 (chemical genetic matrix, 2015).
“And” between values parts separate entries of the source, which are not always exact repeats. Identical values can stand only once. The whole screen tested about 5,500 compounds, of which about 2,000 (36%) were called active. About 18% were inconclusive and are not listed. No stated cut-off is given here; in the data, active means normalized growth mostly below about 0.91 (no sharp cut-off); inconclusive means no clear call, values can overlap the other calls; inactive means mostly above about 0.92. The list shows a part of the results.

Experiment: chemical genetic growth profiling, strain panel (AID 1159580);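 further: tested at 20 µM; growth read once vehicle control cultures reached saturation at 30 °C; 1 = growth at the plate median or of vehicle wells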
Conditions: S. cerevisiae deletion strains, growth OD
[1] = locus YAL013W, strain DEP1, stronger effect = lower value
[2] = locus YMR307W, strain GAS1, stronger effect = lower value

Measured: normalized growth

N[C@@H](Cn1oc(=O)[nH]c1=O)C(=O)O
inactive: [1] 1.01 | locus YAL040C, strain CLN3, stronger effect = lower value 0.975 | locus YCL061C, strain MRC1 (second series), stronger effect = lower value 0.991 | locus YDR150W, strain NUM1, stronger effect = lower value 0.996 | locus YDR363W, strain ESC2, stronger effect = lower value 0.968 | locus YER002W, strain NOP16, stronger effect = lower value 0.979 | locus YGR078C, strain PAC10, stronger effect = lower value 0.979 | locus YMR263W, strain SAP30, stronger effect = lower value 1.01 | [2] 1.02 | locus YNL153C, strain GIM3, stronger effect = lower value 0.996 | locus YNL175C, strain NOP13, stronger effect = lower value 0.99 | locus YNL197C, strain WHI3, stronger effect = lower value 0.972 | locus YNL224C, strain SQS1, stronger effect = lower value 0.989 | locus YOR083W, strain WHI5 (second series), stronger effect = lower value 0.961

CC(CCC(=O)O)[C@H]1CCC2C3C(C[C@H](O)[C@@]21C)[C@@]1(C)CC[C@@H](O)C[C@H]1C[C@H]3O (stereo partly specified)
inactive: [1] 1.01 | locus YAL021C, strain ccr4, stronger effect = lower value 1.08 | locus YAL026C, strain drs2, stronger effect = lower value 1.03 | locus YAL030W, strain snc1, stronger effect = lower value 1.01 | locus YBL061C, strain skt5, stronger effect = lower value 1 | locus YBR009C, strain hhf1, stronger effect = lower value 1.05 | locus YBR021W, strain FUR4, stronger effect = lower value 0.995 | locus YBR023C, strain chs3, stronger effect = lower value 1.01 | locus YBR171W, strain sec66, stronger effect = lower value 1.02 | locus YBR229C, strain ROT2, stronger effect = lower value 1.01 | locus YBR231C, strain swc5, stronger effect = lower value 1 | locus YBR279W, strain paf1, stronger effect = lower value 1.02 | locus YCL011C, strain gbp2, stronger effect = lower value 1.02 | locus YCL016C, strain dcc1, stronger effect = lower value 1 | locus YCL029C, strain bik1, stronger effect = lower value 1.02 | locus YCL061C, strain MRC1, stronger effect = lower value 1.01 | locus YCL069W, strain vba3, stronger effect = lower value 1.02 | locus YCR088W, strain abp1, stronger effect = lower value 1.01 | locus YDL005C, strain med2, stronger effect = lower value 1.01 | locus YDL035C, strain GPR1, stronger effect = lower value 1.03 | locus YDL040C, strain nat1, stronger effect = lower value 1.02 | locus YDL074C, strain BRE1, stronger effect = lower value 1.02 | locus YDL101C, strain DUN1, stronger effect = lower value 1.02 | locus YDL185W, strain tfp1, stronger effect = lower value 1 | locus YDL192W, strain arf1, stronger effect = lower value 1.01 | locus YDR001C, strain nth1, stronger effect = lower value 1.02 | locus YDR069C, strain doa4, stronger effect = lower value 1.02 | locus YDR101C, strain arx1, stronger effect = lower value 0.985 | locus YDR137W, strain rgp1, stronger effect = lower value 0.991 | locus YDR159W, strain sac3, stronger effect = lower value 1.03 | locus YDR162C, strain NBP2, stronger effect = lower value 1.02 | locus YDR195W, strain ref2 1.03 | locus YDR297W, strain sur2, stronger effect = lower value 0.998 | locus YDR318W, strain mcm21, stronger effect = lower value 1.01 | locus YDR334W, strain swr1, stronger effect = lower value 1.03 | locus YDR335W, strain msn5, stronger effect = lower value 0.986 | locus YDR388W, stronger effect = lower value 1 | locus YDR392W, strain spt3, stronger effect = lower value 0.958 | locus YDR502C, strain sam2, stronger effect = lower value 1.01 | locus YEL003W, strain gim4, stronger effect = lower value 1.02 | locus YEL037C, strain rad23, stronger effect = lower value 1.03 | locus YEL061C, strain CIN8 (second series), stronger effect = lower value 1.02 | locus YEL061C, strain CIN8, stronger effect = lower value 1.03 | locus YER015W, strain faa2, stronger effect = lower value 0.982 | locus YER016W, strain bim1, stronger effect = lower value 0.99 | locus YER110C, stronger effect = lower value 1 | locus YER111C, strain swi4, stronger effect = lower value 1.03 | locus YER155C, strain BEM2 (second series), stronger effect = lower value 1.02 | locus YER155C, strain BEM2, stronger effect = lower value 1.01 | locus YER167W, strain BCK2, stronger effect = lower value 1.02 | locus YFR010W, strain ubp6, stronger effect = lower value 1.03 | locus YGL078C, strain dbp3, stronger effect = lower value 1.01 | locus YGL086W, strain mad1, stronger effect = lower value 1 | locus YGL167C, strain pmr1, stronger effect = lower value 0.995 | locus YGL173C, strain kem1, stronger effect = lower value 1.04 | locus YGL227W, strain vid30, stronger effect = lower value 1.01 | locus YGL240W, strain doc1, stronger effect = lower value 1.01 | locus YGL248W, strain PDE1, stronger effect = lower value 1.02 | locus YGL253W, strain hxk2, stronger effect = lower value 1.02 | locus YGR135W, strain pre9, stronger effect = lower value 0.993 | locus YGR252W, strain gcn5, stronger effect = lower value 0.965 | locus YHR013C, strain ard1, stronger effect = lower value 1.03 | locus YHR027C, strain rpn1, stronger effect = lower value 0.994 | locus YHR030C, strain SLT2, stronger effect = lower value 1.01 and 0.992 | locus YHR079C, strain IRE1 (second series), stronger effect = lower value 1 | locus YHR079C, strain IRE1, stronger effect = lower value 0.975 | locus YHR094C, strain hxt1, stronger effect = lower value 1 | locus YHR129C, strain ARP1, stronger effect = lower value 1.02 | locus YHR142W, strain chs7, stronger effect = lower value 1.05 | locus YHR200W, strain rpn10, stronger effect = lower value 0.994 | locus YIL066C, strain RNR3, stronger effect = lower value 1 | locus YIL073C, strain SPO22, stronger effect = lower value 1 | locus YIL125W, strain kgd1, stronger effect = lower value 1.01 | locus YIR030C, strain dcg1, stronger effect = lower value 1 | locus YJL092W, strain hpr5, stronger effect = lower value 1.01 | locus YJL095W, strain BCK1 (second series), stronger effect = lower value 1.01 | locus YJL095W, strain BCK1, stronger effect = lower value 1.02 and 0.977 | locus YJL115W, strain asf1, stronger effect = lower value 1.03 | locus YJL129C, strain trk1, stronger effect = lower value 1.05 | locus YJL134W, strain LCB3, stronger effect = lower value 1.01 | locus YJL154C, strain vps35, stronger effect = lower value 1.02 | locus YJL164C, strain tpk1, stronger effect = lower value 1.06 | locus YJL166W, strain qcr8, stronger effect = lower value 1.03 | locus YJL168C, strain set2, stronger effect = lower value 1.01 | locus YJL187C, strain SWE1 (second series), stronger effect = lower value 1.01 | locus YJL187C, strain SWE1, stronger effect = lower value 1.01 | locus YJR043C, strain POL32, stronger effect = lower value 0.994 | locus YJR066W, strain TOR1, stronger effect = lower value 0.93 | locus YKL009W, strain mrt4, stronger effect = lower value 0.959 | locus YKL068W, stronger effect = lower value 1.02 | locus YKL085W, strain MDH1 (second series), stronger effect = lower value 1 | locus YKL085W, strain MDH1, stronger effect = lower value 1 | locus YKL160W, strain elf1, stronger effect = lower value 0.995 | locus YKR001C, strain vps1, stronger effect = lower value 1.01 | locus YKR026C, strain gcn3, stronger effect = lower value 1.02 | locus YKR091W, strain srl3, stronger effect = lower value 1.02 | locus YLL001W, strain dnm1, stronger effect = lower value 0.989 | locus YLL026W, stronger effect = lower value 1.01 | locus YLL041C, strain sdh2, stronger effect = lower value 1.02 | locus YLR027C, strain aat2, stronger effect = lower value 1.02 | locus YLR039C, strain RIC1, stronger effect = lower value 1.09 | locus YLR058C, strain SHM2, stronger effect = lower value 1.02 | locus YLR102C, strain apc9, stronger effect = lower value 0.998 | locus YLR113W, strain HOG1, stronger effect = lower value 0.983 | locus YLR221C, strain rsa3, stronger effect = lower value 1.01 | locus YLR258W, strain gsy2, stronger effect = lower value 1.04 | locus YLR262C, strain YPT6 (second series), stronger effect = lower value 1.05 | locus YLR262C, strain YPT6, stronger effect = lower value 1.11 | locus YLR268W, strain sec22, stronger effect = lower value 0.986 | locus YLR320W, strain mms22, stronger effect = lower value 1.03 | locus YLR330W, strain CHS5, stronger effect = lower value 1.01 | locus YLR342W, strain FKS1 (second series), stronger effect = lower value 1.01 | locus YLR342W, strain FKS1, stronger effect = lower value 1 | locus YLR357W, strain rsc2, stronger effect = lower value 1.01 | locus YLR370C, strain arc18, stronger effect = lower value 0.999 | locus YLR371W, strain rom2, stronger effect = lower value 1 | locus YLR384C, strain iki3, stronger effect = lower value 0.991 | locus YLR418C, strain cdc73, stronger effect = lower value 0.994 | locus YML016C, strain PPZ1, stronger effect = lower value 1.03 | locus YML032C, strain rad52, stronger effect = lower value 0.995 | locus YML120C, strain ndi1, stronger effect = lower value 0.998 | locus YML124C, strain tub3, stronger effect = lower value 1.01 | locus YMR058W, strain fet3, stronger effect = lower value 1.03 | locus YMR078C, strain ctf18, stronger effect = lower value 1 | locus YMR125W, strain sto1, stronger effect = lower value 1.02 | locus YMR129W, stronger effect = lower value 0.991 | locus YMR205C, strain PFK2, stronger effect = lower value 1.02 | locus YMR223W, strain ubp8, stronger effect = lower value 1.02 | locus YMR231W, strain pep5, stronger effect = lower value 1.02 | [2] 0.983 | locus YNL067W, strain RPL9B, stronger effect = lower value 1.02 | locus YNL071W, strain lat1, stronger effect = lower value 1.03 | locus YNL128W, strain TEP1, stronger effect = lower value 1.02 | locus YNL183C, strain NPR1, stronger effect = lower value 0.925 | locus YNL209W, strain ssb2, stronger effect = lower value 0.993 | locus YNL233W, strain BNI4, stronger effect = lower value 1.01 | locus YNL248C, strain rpa49, stronger effect = lower value 1.02 | locus YNL250W, strain rad50, stronger effect = lower value 1.01 | locus YNL271C, strain bni1, stronger effect = lower value 1 | locus YNL298W, strain CLA4, stronger effect = lower value 0.999 | locus YNL307C, strain MCK1, stronger effect = lower value 1 | locus YNL322C, strain KRE1 (second series), stronger effect = lower value 1.01 | locus YNR049C, strain mso1, stronger effect = lower value 0.986 | locus YNR052C, strain pop2, stronger effect = lower value 1.03 | locus YOL006C, strain TOP1, stronger effect = lower value 1.07 | locus YOL012C, strain htz1 1.17 | locus YOL147C, strain pex11, stronger effect = lower value 1.01 | locus YOR001W, strain rrp6, stronger effect = lower value 1.02 | locus YOR061W, strain CKA2, stronger effect = lower value 1.02 | locus YOR069W, strain VPS5, stronger effect = lower value 1.02 | locus YOR070C, strain gyp1, stronger effect = lower value 1 | locus YOR080W, strain dia2, stronger effect = lower value 1.01 | locus YOR083W, strain WHI5, stronger effect = lower value 1.01 | locus YOR106W, strain vam3, stronger effect = lower value 1.07 | locus YOR136W, strain idh2, stronger effect = lower value 1.01 | locus YOR144C, strain elg1, stronger effect = lower value 1 | locus YOR184W, strain ser1, stronger effect = lower value 1 | locus YOR231W, strain MKK1, stronger effect = lower value 0.981 | locus YOR265W, strain rbl2, stronger effect = lower value 1 | locus YOR270C, strain vph1, stronger effect = lower value 1.11 | locus YOR290C, strain snf2, stronger effect = lower value 0.982 | locus YOR316C, strain cot1, stronger effect = lower value 1 | locus YPL051W, strain arl3, stronger effect = lower value 1.01 | locus YPL078C, strain atp4, stronger effect = lower value 1.03 | locus YPL106C, strain sse1, stronger effect = lower value 1.01 | locus YPL240C, strain hsp82, stronger effect = lower value 0.996 | locus YPL256C, strain CLN2, stronger effect = lower value 0.957 | locus YPR119W, strain clb2, stronger effect = lower value 1 | locus YPR141C, strain kar3, stronger effect = lower value 1.01 | locus YPR163C, strain tif3, stronger effect = lower value 0.992 | locus YPR167C, strain met16, stronger effect = lower value 1.03 | strain wtn01, stronger effect = lower value 0.993
